Assay results from PubChem BioAssay (NCATS).
Results filed as inconclusive are left out. A number with no mark means an inactive call. Calls of active or inactive are those of the source. Calls follow the shape of the dose curve; as a rule, active = well fitted cell-killing curve with a large enough effect; inconclusive = small, poorly fitted or top-dose-only effect; inactive = no such curve, though single readings can be large or run the other way.

Test: qHTS of pediatric cancer cell lines to identify multiple opportunities for drug repurposing: Primary screen for A673 cells (AID 1347092); also: nearly all actives have a fitted effect of over 45% in size
Conditions: A673 Ewing sarcoma viability, CellTiter-Glo ATP luminescence, 48 h; series mostly up to 46 µM; activity change, negative = cytotoxic: at the top concentration
Excerpt: Drug repurposing or repositioning has been offered as a strategy for drug development in oncology programs. This approach has special potential for childhood cancers and other rare or orphan diseases, where the expected return on new drug development has been a disincentive to pharmaceuticals. […] In this project we exploit the poly-pharmacology of drugs to discover new indications via phenotypic screening of a panel of 19 well-characterized cell lines derived from solid tumors seen in children and adolescents. The goal is to identify approved drugs with previously unrecognized anticancer properties that has the potential to reveal new mechanisms and biological processes involved in carcinogenesis or drug resistance. We employed a titration-based paradigm (quantitative high-throughput screening or qHTS), where all compounds were tested at multiple concentrations for their effect on cell viability. Concentration-response curves (CRCs) were derived directly from the primary screen, and both potency and efficacy values were used to identify compounds with robust bioactivity profiles. We screened the NIH Chemical Genomics Center (NCGC) Pharmaceutical Collection (NPC) and Mechanism Interrogation Plate (MIPE) small molecule collections of approved and investigational compounds against these cell lines; and measured metabolically active cells after 48 hours of compound treatment as a proxy for cell viability. […] Assay Submitter: Nathalia J. Martinez, National Center for Advancing Translational Sciences, National Institutes of Health, Rockville, MD, USA; email: natalia.martinez@nih.gov. Shen, M et al. Quantitative high-throughput phenotypic screening of pediatric cancer cell lines identifies multiple opportunities for drug repurposing. Oncotarget 2017 Dec 19;9(4):4758-4772. PMID 29435139.
The cells were obtained from University of North Carolina (UNC), Pediatric Preclinical Testing Program (PPT), and Coriell Institute (CI). qHTS cell viability assay: Cells were assayed in growth media at a density of 500-1,000 cells/well. Five microliters of cells were dispensed into 1,536-well, white, solid-bottom, TC-treated plates (Greiner Bio One) using a multidrop dispenser and incubated at 37 degrees C, 5% CO2, under a humidified atmosphere for 5 hours. Twenty-three nanoliters of compounds and controls (neutral control DMSO or positive control bortezomib at final concentration of 2.3 uM) were subsequently transferred by Kalypsys pintool. For primary screens, the MIPE collection was tested at 11-point dilutions (final concentrations range from 0.78 nM to 46 µM) and the NPC collection at 8-point dilutions (final concentrations range from 0.59 nM to 46 µM). Compounds tested in follow-up screens were assayed at 11-point dilutions. Cells were incubated for 48 hours, followed by addition of 3 uL of CellTiter-Glo (Promega). After a 15min incubation at room temperature, samples were analyzed for luminescence intensity using a ViewLux High-throughput CCD imager equipped with clear filters.
% is scaled to controls: 0 for no effect and ±100 for the full control effect; potency is read from the fitted curve at half-maximal effect.

SMILES	Potency	activity change, negative = cytotoxic
COc1ccc(S(=O)(=O)Nc2cc(-c3c(O)ccc4ccccc34)c(O)c3ccccc23)cc1	7.43 µM (active)	–
CN1CCCN(C(=O)c2cccc(-c3ccc(C=C4C(=O)Nc5ccc(Cl)cc54)o3)c2)CC1	18.7 µM (active)	–
O=C(CCCCCCC(=O)Nc1cccnc1)NO	11.8 µM (active)	–
CCOC(=O)[C@H](CCc1ccccc1)N[C@@H](C)C(=O)N1[C@@H](C(=O)O)C[C@H]2CCC[C@@H]21	9.35 µM (active)	–
c1cncc(CN2CCC(n3ncc4c(N5CCOCC5)nc(-c5ccc6[nH]ccc6c5)nc43)CC2)c1	11.8 µM (active)	–
NC(=NCCCCCCN=C(N)N=C(N)Nc1ccc(Cl)cc1)N=C(N)Nc1ccc(Cl)cc1	2.96 µM (active)	–
COc1ccc(S(=O)(=O)Nc2cccnc2Nc2ccc(O)cc2)cc1	0.235 µM (active)	–
Cn1cnc(=N)c2[nH]cnc21	0.187 µM (active)	–
COc1ccc(CCC(=O)c2c(O)cc(O[C@@H]3O[C@H](CO)[C@@H](O)[C@H](O)[C@@H]3O[C@@H]3O[C@@H](C)[C@H](O)[C@@H](O)[C@@H]3O)cc2O)cc1O	9.35 µM (active)	–
C[C@H]1C[C@H]2[C@@H]3CCC4=CC(=O)C=C[C@]4(C)[C@@H]3C(=O)C[C@]2(C)[C@@]1(O)C(=O)CO	–	-10.4%
O=C(C[C@@H]1CC=CCCC(=O)O[C@H](c2ccccc2)CNC1=O)NCc1ccc(Cl)cc1	–	-24.3%
O=c1[nH]c(=O)n([C@H]2C[C@@H](O)[C@@H](CO)O2)cc1C=CBr	–	-8.42%
Nc1ccc(C(=O)Nc2cccc(-c3nc(N4CCOCC4)c4oc5ncccc5c4n3)c2)cn1	14.8 µM (active)	–
CON=C(C(=O)N[C@@H]1C(=O)N2C(C(=O)O)=C(Cn3ccc(=N)n3CCO)CS[C@H]12)c1csc(N)n1	–	-9.5%
C=C1C[C@@]2(O)O[C@@]3(C[C@H]2C(C)C)[C@H](C)CC[C@H]13	–	1.41%
O=S(=O)(O)CCSSCCS(=O)(=O)O	–	12%
O=C(NNC(=O)c1ccc(CNS(=O)(=O)c2ccc(F)c(Cl)c2)cc1)c1ccccc1	–	-1.58%
CC(O)(C#Cc1ccc2c(c1)N(c1nc(N)ncc1Cl)CC2)c1nccs1 (stereo not given)	5.9 µM (active)	–
CCCCCN=C(N)NN=Cc1c[nH]c2ccc(OC)cc12	9.35 µM (active)	–
C=C(C)[C@@H]1CC[C@]2(C)CC[C@]3(C)[C@H](CC[C@@H]4[C@@]5(C)CC[C@H](O)C(C)(C)[C@H]5CC[C@]43C)[C@@H]12	–	2.39%

SMILES	Potency	activity change, negative = cytotoxic
CC(N[C@H]1CCCC[C@H]1NC(=O)c1ccc(Cl)cc1)c1cccc2ccccc12 (stereo not given in full)	0.743 µM (active)	–
Cn1c(Nc2ccc(C(F)(F)F)cc2)nc2cc(Oc3ccnc(-c4ncc(C(F)(F)F)[nH]4)c3)ccc21	2.35 µM (active)	–
O=C1NC(O)CCN1[C@@H]1O[C@H](CO)[C@H](O)[C@H]1O (stereo not given in full)	–	-7.58%
COC(=O)[C@@H]1CC2=CC(=O)CC[C@]2(C)[C@@]23O[C@@H]2C[C@@]2(C)[C@H](CC[C@@]24CCC(=O)O4)[C@@H]13	–	4.49%
CN1[C@H]2CC(OC(=O)[C@@H](CO)c3ccccc3)C[C@H]1[C@H]1O[C@H]12 (stereo not given in full)	–	0.471% [at 16.1 µM]
C[C@@H]1C(=O)O[C@H]2CC34[C@H]5C[C@@H](C(C)(C)C)C36[C@H](OC(=O)[C@@H]6O)O[C@@]4(C(=O)O5)[C@]21O (stereo not given in full)	–	4.57%
O=C(NCc1ccccc1)[C@H](Cc1ccccc1)NC(=O)[C@@H]1O[C@@H]1C(=O)NCCc1ccc(O)cc1	1.18 µM (active)	–
C=C1C(=O)O[C@H]2[C@@H]1CCC(C)=CCC[C@@]1(C)O[C@@H]21	7.43 µM (active)	–
COC1=C(OC)C(=O)C(CC=C(C)CCC=C(C)CCC=C(C)CCC=C(C)CCC=C(C)CCC=C(C)CCC=C(C)CCC=C(C)CCC=C(C)CCC=C(C)C)=C(C)C1=O	–	8.29%
COc1cc(C)c(C=CC(C)=CC=CC(C)=CC(=O)O)c(C)c1C	–	-10.1%
CC(=O)C1=C(O)C=C2Oc3c(C(C)=O)c(O)c(C)c(O)c3C2(C)C1=O (stereo not given)	0.187 µM (active)	–
COc1ccc(C(C)=O)c(O)c1	2.96 µM (active)	–
CCCNS(=O)(=O)Nc1ncnc(OCCOc2ncc(Br)cn2)c1-c1ccc(Br)cc1	–	-20.3%
Cc1coc2c1C(=O)C(=O)c1c-2ccc2c(C)cccc12	–	-3.4%
c1cc(CN2CCCNCCNCCCNCC2)ccc1CN1CCCNCCNCCCNCC1	–	-0.706%
Cn1cnc2c(F)c(Nc3ccc(Br)cc3F)c(C(=O)NOCCO)cc21	–	-25.3%
Cc1ccc(O)c(C(CCN(C(C)C)C(C)C)c2ccccc2)c1 (stereo not given)	–	-2.44%
NC[C@H]1O[C@H](O[C@H]2[C@@H](O)[C@@H](O[C@H]3O[C@H](CO)[C@@H](O)[C@H](N)[C@@H]3O)[C@H](N)C[C@@H]2N)[C@H](N)C[C@H]1O	–	1.83%
OCCNC1CCCc2c1[nH]c1ccc(-c3ccccc3)cc21 (stereo not given)	23.5 µM (active)	–
Cc1noc(-c2ccc(CSCCC(=O)O)cc2)c1NC(=O)OC(C)c1ccccc1Cl (stereo not given)	–	-3.27%
